Assay outcomes from PubChem.
Sampled rows, rich in hits. Any-hit rate of the full collection: about 2%.
LEDGF integ inh – blockers of LEDGF/p75-dependent integrase strand transfer – biochemical, TR-FRET, high throughput, primary screen | HIV-1 integrase (with human LEDGF/p75) | TR-FRET IN-LEDGF/p75 DNA integration, Eu/Cy5 | inhibition, % at 3.7 µM | 370,000 compounds, 0.64% hits | AID 743269, 2014;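 active = inhibition above the screen-wide mean plus 3 SD, cut at about 13% in these data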;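 note: signal is the Cy5 over europium emission ratio at 671 and 618 nm; 0% = plate median of compound wells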
Rin1-Abl PPI inh – inhibitors of Rin1-Abl protein binding, primary screen, biochemical, TR-FRET | inhibition, % at 7.35 µM | Tyrosine-protein kinase ABL1 (Homo sapiens) + Ras and Rab interactor 1 (Homo sapiens), … | 360,000 compounds, 0.4% hits | AID 588664, 2011; in the data active = inhibition above about 5%, passing the limit was not always enough
TCR CD3 inh – inhibitors of human TCR-CD3 interaction, primary screen, biochemical, fluorescence, TAMRA-labeled TCR probe; T-cell receptor (TCR); inhibition, % at 9.4 µM; 360,000 compounds, 0.37% hits; AID 651800, 2012; in the data active = inhibition above about 19%;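 note: recombinant mutant TCR 2C K166C tagged with TAMRA read by polarization; 0% = receptor in buffer alone and 100% = receptor with positive control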
MBD2 DNA inh – inhibitors of MBD2 binding to methylated DNA, primary screen, biochemical, TR-FRET, DNA-binding domain, human | MBD2 binding to methylated oligonucleotide | 370,000 compounds, 0.31% hits | inhibition, % at 4.4 µM | Methyl-CpG-binding domain protein 2 (Homo sapiens), Q9UBB5 | AID 686964, 2013; in the data active = inhibition above about 13%
UHRF1 binding – UHRF1 methylated DNA binding inhibitors, primary screen, counter-screen for MBD2 inhibitor project, biochemical, TR-FRET, human UHRF1, single concentration; AID 687016, 2013; UHRF1 binding to methylated oligo; E3 ubiquitin-protein ligase UHRF1 (Homo sapiens), Q96T88; inhibition, % at 4.4 µM; 370,000 compounds, 0.75% hits; in the data active = inhibition above about 21%;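 note: UHRF1 SRA domain binding a hemimethylated CpG hairpin DNA probe; 0% = median of test compound wells and 100% = reference inhibitor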
IN multimer up – HIV-1 IN multimer formation enhancers, counter-screen for LEDGF/p75 integration inhibitor project, biochemical, TR-FRET | activation, % at 7.7 µM | shares compounds with LEDGF integ inh | TR-FRET HIV-1 integrase multimerization | AID 1053131, 2014 | 2,000 compounds, 17% hits; in the data active = activation above about 8.9%
TRFRET interf – TR-FRET optical interference artefacts, confirmation, artefact control for LEDGF/p75-dependent integration inhibitor project, biochemical, HIV-1 IN multimerization | AID 1053135, 2014 | TR-FRET optical interference counterscreen | shares compounds with LEDGF integ inh | inhibition, % at 7.7 µM | 2,000 tested, under 10 active;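 active = inhibition above the mean over all tested compounds plus 3 SD, which no compound reached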;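 note: 0% = integrase with antibodies and DMSO and 100% = antibodies without integrase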
LEDGF integ conf – inhibitors of HIV-1 IN-LEDGF/p75 DNA integration, confirmation, biochemical, TR-FRET; shares compounds with LEDGF integ inh; TR-FRET LEDGF/p75-dependent HIV-1 integration; inhibition, % at 3.7 µM; 2,000 compounds, 36% hits; AID 1053136, 2014; in the data active = inhibition above about 14%
* hit, by the source's call.

Results for O=C(OCC#CCSc1nnc(-c2cccc(F)c2)o1)c1ccc(F)cc1 ?
LEDGF integ inh: 1; MBD2 DNA inh: 0; UHRF1 binding: -3

What do the screens show for `C[C@@H]1ON(C)[C@H]2C[C@H]3c4cc(-c5ccc6c(c5)OCO6)ccc4CCN3C[C@@H]12`?
LEDGF integ inh: 3; TCR CD3 inh: 3; MBD2 DNA inh: 3; UHRF1 binding: 0

How did Cn1cc(C(=O)N/N=C/C2=C(N3CCOCC3)C(=C/c3ccc([N+](=O)[O-])cc3)/CC2)ccc1=O do in these assays?
LEDGF integ inh: 88*; Rin1-Abl PPI inh: 1; TCR CD3 inh: -1; MBD2 DNA inh: 5; UHRF1 binding: -3; IN multimer up: -1; TRFRET interf: 4; LEDGF integ conf: -2

What do the screens show for `NC(=O)CC1Nc2cccc3cccc(c23)NC1=O` (stereo not drawn)?
LEDGF integ inh: 19*; Rin1-Abl PPI inh: -1; TCR CD3 inh: 16; MBD2 DNA inh: -2; UHRF1 binding: -2; IN multimer up: 35*; TRFRET interf: -126; LEDGF integ conf: 32*

What do the screens show for `COC1OC2COC(c3ccccc3)OC2C2OC12` (stereo not drawn)?
LEDGF integ inh: -1; Rin1-Abl PPI inh: 4; TCR CD3 inh: 0; MBD2 DNA inh: 4; UHRF1 binding: -1

How did O=C(NCCN1CCN(C(=O)c2ccc([N+](=O)[O-])cc2)CC1)C(=O)Nc1ccc(F)cc1 do in these assays?
LEDGF integ inh: -2; Rin1-Abl PPI inh: 0; TCR CD3 inh: 9; MBD2 DNA inh: -4; UHRF1 binding: -1

What do the screens show for `CC(C)(C)C(=O)Nc1ccc(/C=C/C(=O)c2ccco2)cc1`?
LEDGF integ inh: 34*; Rin1-Abl PPI inh: 0; TCR CD3 inh: -3; MBD2 DNA inh: -4; UHRF1 binding: -4; IN multimer up: 0; TRFRET interf: -1; LEDGF integ conf: -3

Results for CCCOc1ccc(Cc2nn3c(=O)/c(=C/c4ccco4)sc3nc2=O)cc1 ?
LEDGF integ inh: 27*; Rin1-Abl PPI inh: -4; TCR CD3 inh: 4; MBD2 DNA inh: 3; UHRF1 binding: 23*; IN multimer up: 4; TRFRET interf: -15; LEDGF integ conf: 15*

What do the screens show for `CSc1cccc(NC(=O)c2ccc(NC3=NC4CS(=O)(=O)CC4S3)cc2)c1` (stereo not drawn)?
LEDGF integ inh: -3; Rin1-Abl PPI inh: -2; TCR CD3 inh: 6; MBD2 DNA inh: -9; UHRF1 binding: -1

How did Cc1nc2sc(C(c3ccco3)N3CCN(c4cccc(Cl)c4)CC3)c(O)n2n1 (stereo not drawn) do in these assays?
LEDGF integ inh: 20*; Rin1-Abl PPI inh: -3; TCR CD3 inh: 3; MBD2 DNA inh: 4; UHRF1 binding: 4; IN multimer up: 0; TRFRET interf: 0; LEDGF integ conf: 5

Results for N=C1S/C(=C\c2ccco2)C(=O)N1c1ccc2c(c1)OCO2 ?
LEDGF integ inh: 15*; Rin1-Abl PPI inh: -1; TCR CD3 inh: 3; MBD2 DNA inh: -1; UHRF1 binding: 2; IN multimer up: 4; TRFRET interf: -21; LEDGF integ conf: 18*

Results for Cc1cc(C(=O)COC(=O)CC2Sc3ccccc3NC2=O)c(C)n1-c1cccc(C(F)(F)F)c1 (stereo not drawn) ?
LEDGF integ inh: -3; Rin1-Abl PPI inh: 2; TCR CD3 inh: -3; MBD2 DNA inh: -2; UHRF1 binding: 0

How did CCCC(=O)Nc1cc(S(=O)(=O)N2CCOCC2)ccc1N1CCCCC1 do in these assays?
LEDGF integ inh: 3; Rin1-Abl PPI inh: 3; TCR CD3 inh: 5; MBD2 DNA inh: 1; UHRF1 binding: 3

How did CC(=O)Cn1cnc2c(cnn2-c2ccc(C)c(C)c2)c1=O do in these assays?
LEDGF integ inh: -2; Rin1-Abl PPI inh: 1; TCR CD3 inh: 2; MBD2 DNA inh: -3; UHRF1 binding: 2
